Laboratory results as given in PubChem BioAssay AID1159580 (chemical genetic matrix, 2015).
Several values for one entry are separate records, joined by “and”; a condition that tells them apart may be missing. Identical values can stand only once. The whole screen tested about 5,500 compounds, of which about 2,000 (36%) were called active. Inconclusive results (about 18%) are left out. Rule as the data show it: active = normalized growth mostly below about 0.91 (no sharp cut-off); inconclusive = no clear call, values can overlap the other calls; inactive = mostly above about 0.92. The list shows a part of the results.

Test: chemical genetic growth profiling, strain panel (AID 1159580);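 also: tested at 20 µM; growth read once vehicle control cultures reached saturation at 30 °C; 1 = growth at the plate median or of vehicle wells; lower values mean less growth of the strain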
Conditions: growth OD

Measured: normalized growth

CCn1cc(C(=O)O)c(=O)c2cc(F)c(N3CCNC(C)C3)c(F)c21 (stereo not given)
inactive: S. cerevisiae deletion strains, locus YJR075W, strain HOC1, stronger effect = lower value 0.991 and 0.993 | S. cerevisiae deletion strains, locus YKL009W, strain mrt4, stronger effect = lower value 0.979 | S. cerevisiae deletion strains, locus YKL068W, stronger effect = lower value 0.981 | S. cerevisiae deletion strains, locus YKL085W, strain MDH1 (second series), stronger effect = lower value 0.985 | S. cerevisiae deletion strains, locus YKL085W, strain MDH1, stronger effect = lower value 0.985 | S. cerevisiae deletion strains, locus YKL160W, strain elf1, stronger effect = lower value 0.943 | S. cerevisiae deletion strains, locus YKL190W, strain CNB1, stronger effect = lower value 0.995 | S. cerevisiae deletion strains, locus YKR001C, strain vps1, stronger effect = lower value 0.993 | S. cerevisiae deletion strains, locus YKR026C, strain gcn3, stronger effect = lower value 0.996 | S. cerevisiae deletion strains, locus YKR091W, strain srl3, stronger effect = lower value 0.982 | S. cerevisiae deletion strains, locus YLL001W, strain dnm1, stronger effect = lower value 0.985 | S. cerevisiae deletion strains, locus YLL026W, stronger effect = lower value 0.99 | S. cerevisiae deletion strains, locus YLL041C, strain sdh2, stronger effect = lower value 0.975 | S. cerevisiae deletion strains, locus YLR027C, strain aat2, stronger effect = lower value 0.992 | S. cerevisiae deletion strains, locus YLR039C, strain RIC1, stronger effect = lower value 0.973 | S. cerevisiae deletion strains, locus YLR058C, strain SHM2, stronger effect = lower value 0.995 | S. cerevisiae deletion strains, locus YLR102C, strain apc9, stronger effect = lower value 0.986 | S. cerevisiae deletion strains, locus YLR113W, strain HOG1, stronger effect = lower value 1.06 | S. cerevisiae deletion strains, locus YLR221C, strain rsa3, stronger effect = lower value 1 | S. cerevisiae deletion strains, locus YLR258W, strain gsy2, stronger effect = lower value 0.98 | S. cerevisiae deletion strains, locus YLR262C, strain YPT6 (second series), stronger effect = lower value 0.996 | S. cerevisiae deletion strains, locus YLR262C, strain YPT6, stronger effect = lower value 0.979 | S. cerevisiae deletion strains, locus YLR268W, strain sec22, stronger effect = lower value 0.988 | S. cerevisiae deletion strains, locus YLR320W, strain mms22, stronger effect = lower value 0.961 | S. cerevisiae deletion strains, locus YLR330W, strain CHS5, stronger effect = lower value 0.982 | S. cerevisiae deletion strains, locus YLR342W, strain FKS1 (second series), stronger effect = lower value 0.951 | S. cerevisiae deletion strains, locus YLR342W, strain FKS1, stronger effect = lower value 0.957 | S. cerevisiae deletion strains, locus YLR357W, strain rsc2, stronger effect = lower value 0.919 | S. cerevisiae deletion strains, locus YLR370C, strain arc18, stronger effect = lower value 0.965 | S. cerevisiae deletion strains, locus YLR371W, strain rom2, stronger effect = lower value 0.992 | S. cerevisiae deletion strains, locus YLR384C, strain iki3, stronger effect = lower value 0.964 | S. cerevisiae deletion strains, locus YLR418C, strain cdc73, stronger effect = lower value 0.892 | S. cerevisiae deletion strains, locus YML016C, strain PPZ1, stronger effect = lower value 0.991 | S. cerevisiae deletion strains, locus YML032C, strain rad52, stronger effect = lower value 0.994 | S. cerevisiae deletion strains, locus YML120C, strain ndi1, stronger effect = lower value 0.993 | S. cerevisiae deletion strains, locus YML124C, strain tub3, stronger effect = lower value 0.996 | S. cerevisiae deletion strains, locus YMR058W, strain fet3, stronger effect = lower value 0.994 | S. cerevisiae deletion strains, locus YMR078C, strain ctf18, stronger effect = lower value 0.982 | S. cerevisiae deletion strains, locus YMR125W, strain sto1, stronger effect = lower value 0.961 | S. cerevisiae deletion strains, locus YMR129W, stronger effect = lower value 0.971 | S. cerevisiae deletion strains, locus YMR205C, strain PFK2, stronger effect = lower value 0.985 | S. cerevisiae deletion strains, locus YMR223W, strain ubp8, stronger effect = lower value 0.976 | S. cerevisiae deletion strains, locus YMR231W, strain pep5, stronger effect = lower value 0.984 | S. cerevisiae deletion strains, locus YMR263W, strain SAP30, stronger effect = lower value 1 | S. cerevisiae deletion strains, locus YMR307W, strain GAS1, stronger effect = lower value 1.01 | S. cerevisiae deletion strains, locus YNL067W, strain RPL9B, stronger effect = lower value 1.03 | S. cerevisiae deletion strains, locus YNL071W, strain lat1, stronger effect = lower value 0.977 | S. cerevisiae deletion strains, locus YNL128W, strain TEP1, stronger effect = lower value 0.964 | S. cerevisiae deletion strains, locus YNL153C, strain GIM3, stronger effect = lower value 1.06 | S. cerevisiae deletion strains, locus YNL175C, strain NOP13, stronger effect = lower value 0.998 | S. cerevisiae deletion strains, locus YNL183C, strain NPR1, stronger effect = lower value 0.962 | S. cerevisiae deletion strains, locus YNL197C, strain WHI3, stronger effect = lower value 1 | S. cerevisiae deletion strains, locus YNL209W, strain ssb2, stronger effect = lower value 0.965 | S. cerevisiae deletion strains, locus YNL224C, strain SQS1, stronger effect = lower value 0.994 | S. cerevisiae deletion strains, locus YNL233W, strain BNI4, stronger effect = lower value 1.03 | S. cerevisiae deletion strains, locus YNL248C, strain rpa49, stronger effect = lower value 0.926 | S. cerevisiae deletion strains, locus YNL250W, strain rad50, stronger effect = lower value 0.943 | S. cerevisiae deletion strains, locus YNL271C, strain bni1, stronger effect = lower value 0.992 | S. cerevisiae deletion strains, locus YNL298W, strain CLA4, stronger effect = lower value 0.988 | S. cerevisiae deletion strains, locus YNL307C, strain MCK1, stronger effect = lower value 0.984 | S. cerevisiae deletion strains, locus YNL322C, strain KRE1 (second series), stronger effect = lower value 0.964 | S. cerevisiae deletion strains, locus YNL322C, strain KRE1, stronger effect = lower value 1.02 | S. cerevisiae deletion strains, locus YNR049C, strain mso1, stronger effect = lower value 0.975 | S. cerevisiae deletion strains, locus YNR052C, strain pop2, stronger effect = lower value 0.989 | S. cerevisiae deletion strains, locus YOL006C, strain TOP1, stronger effect = lower value 1.08 | S. cerevisiae deletion strains, locus YOL012C, strain htz1 1.44 | S. cerevisiae deletion strains, locus YOL147C, strain pex11, stronger effect = lower value 0.985 | S. cerevisiae deletion strains, locus YOR001W, strain rrp6, stronger effect = lower value 1 | S. cerevisiae deletion strains, locus YOR061W, strain CKA2, stronger effect = lower value 0.993 | S. cerevisiae deletion strains, locus YOR069W, strain VPS5, stronger effect = lower value 0.988 | S. cerevisiae deletion strains, locus YOR070C, strain gyp1, stronger effect = lower value 0.985 | S. cerevisiae deletion strains, locus YOR080W, strain dia2, stronger effect = lower value 0.972 | S. cerevisiae deletion strains, locus YOR083W, strain WHI5 (second series), stronger effect = lower value 0.992 | S. cerevisiae deletion strains, locus YOR083W, strain WHI5, stronger effect = lower value 0.897 | S. cerevisiae deletion strains, locus YOR106W, strain vam3, stronger effect = lower value 0.931 | S. cerevisiae deletion strains, locus YOR136W, strain idh2, stronger effect = lower value 0.998 | S. cerevisiae deletion strains, locus YOR144C, strain elg1, stronger effect = lower value 0.992 | S. cerevisiae deletion strains, locus YOR184W, strain ser1, stronger effect = lower value 0.988 | S. cerevisiae deletion strains, locus YOR231W, strain MKK1, stronger effect = lower value 1.04 | S. cerevisiae deletion strains, locus YOR265W, strain rbl2, stronger effect = lower value 0.972 | S. cerevisiae deletion strains, locus YOR270C, strain vph1, stronger effect = lower value 0.982 | S. cerevisiae deletion strains, locus YOR290C, strain snf2, stronger effect = lower value 0.968 | S. cerevisiae deletion strains, locus YOR316C, strain cot1, stronger effect = lower value 1 | S. cerevisiae deletion strains, locus YPL051W, strain arl3, stronger effect = lower value 0.971 | S. cerevisiae deletion strains, locus YPL055C, strain LGE1, stronger effect = lower value 0.985 | S. cerevisiae deletion strains, locus YPL078C, strain atp4, stronger effect = lower value 0.957 | S. cerevisiae deletion strains, locus YPL106C, strain sse1, stronger effect = lower value 0.939 | S. cerevisiae deletion strains, locus YPL240C, strain hsp82, stronger effect = lower value 0.983 | S. cerevisiae deletion strains, locus YPL256C, strain CLN2, stronger effect = lower value 1.04 | S. cerevisiae deletion strains, locus YPR119W, strain clb2, stronger effect = lower value 0.993 | S. cerevisiae deletion strains, locus YPR141C, strain kar3, stronger effect = lower value 0.985 | S. cerevisiae deletion strains, locus YPR163C, strain tif3, stronger effect = lower value 0.986 | S. cerevisiae deletion strains, locus YPR167C, strain met16, stronger effect = lower value 0.999 | S. cerevisiae deletion strains, strain wtn01, stronger effect = lower value 0.998 | S. cerevisiae strains, strain wild type, stronger effect = lower value 0.997
